# Assay results from the supplement of paper PMC10849652.
# About 7,900 targets were measured; listed, in parts, are those with a hit and a random draw of the rest. About 0.6% of all pairs of compound and target were hits. A number with no mark means an inactive call.
# What was measured:
# Experiment in all cases: log2 fold change, soluble protein after heating vs DMSO (PISA); higher = thermal stabilisation; K562 cells, 10 uM, 30 min; active = over 0.2 and 3.5 SD of the protein, either way, in both replicates (recomputed)
# saracatinib = compound: CN1CCN(CCOc2cc(OC3CCOCC3)c3c(Nc4c(Cl)ccc5c4OCO5)ncnc3c2)CC1 [saracatinib]
# Procedure, shortened: (§1)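 For each measurement, 10 μM compound was applied for 30 min to K562 cells at 2×10^6 cells/mL. Aliquots were heated for 3 min across 48°C-58°C, pooled, and extracted in PBS with 0.5% NP-40 at 4°C; the supernatant after 21,000xg for 90 min was soluble protein. This was quantified by TMTpro 16plex LC-MS/MS with channel sums equalised, and thermal stability was reported relative to control samples from duplicates, on a log2 fold-change scale.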
# sotrastaurin = compound: CN1CCN(c2nc(C3=C(c4c[nH]c5ccccc45)C(=O)NC3=O)c3ccccc3n2)CC1 [sotrastaurin]
# Procedure, shortened: as §1
# alvocidib = compound: CN1CC[C@H](c2c(O)cc(O)c3c(=O)cc(-c4ccccc4Cl)oc23)[C@H](O)C1 [alvocidib]
# Procedure, shortened: as §1
# Tubastatin A = compound: CN1CCc2c(c3ccccc3n2Cc2ccc(C(=O)NO)cc2)C1 [Tubastatin A]
# Procedure, shortened: as §1
# [1] = compound: CNC(=O)C1=CC=CC=C1NC2=NC(=NC=C2Cl)NC3=C(C=C(C=C3)N4CCOCC4)OC
# Procedure, shortened: as §1
# defactinib = compound: CNC(=O)c1ccc(Nc2ncc(C(F)(F)F)c(NCc3nccnc3N(C)S(C)(=O)=O)n2)cc1 [defactinib]
# Procedure, shortened: as §1
# rucaparib = compound: CNCc1ccc(-c2[nH]c3cc(F)cc4c3c2CCNC4=O)cc1 [rucaparib]
# Procedure, shortened: as §1
# [2] = compound: CNc1nc(-c2ccc3c(N)n[nH]c3c2)cc(N2C[C@@H](C(=O)NC3CCCCC3)CC[C@H]2C)n1
# Procedure, shortened: as §1
# encorafenib = compound: COC(=O)N[C@@H](C)CNc1nccc(-c2cn(C(C)C)nc2-c2cc(Cl)cc(NS(C)(=O)=O)c2F)n1 [encorafenib]
# Procedure, shortened: as §1
# [3] = compound: COC(=O)[C@H](CCSC)NC(=O)C1=C(C=C(C=C1)NC[C@H](CS)N)C2=CC=CC=C2
# Procedure, shortened: as §1
# [4] = compound: COC1=CC=C(C=C1)CN2C=CC3=C2C=C(C=C3)C(=O)NO
# Procedure, shortened: as §1
# filanesib = compound: CON(C)C(=O)N1N=C(c2cc(F)ccc2F)S[C@@]1(CCCN)c1ccccc1 [filanesib]
# Procedure, shortened: as §1
# zotarolimus = compound: CO[C@H]1C[C@@H]2CC[C@@H](C)[C@@](O)(O2)C(=O)C(=O)N2CCCC[C@H]2C(=O)O[C@H]([C@H](C)C[C@@H]2CC[C@H](n3cnnn3)[C@H](OC)C2)CC(=O)[C@H](C)/C=C(\C)[C@@H](O)[C@@H](OC)C(=O)[C@H](C)C[C@H](C)/C=C/C=C/C=C/1C [zotarolimus]
# Procedure, shortened: as §1
# idasanutlin = compound: COc1cc(C(=O)O)ccc1NC(=O)[C@@H]1N[C@@H](CC(C)(C)C)[C@](C#N)(c2ccc(Cl)cc2F)[C@H]1c1cccc(Cl)c1F [idasanutlin]
# Procedure, shortened: as §1
# alisertib = compound: COc1cc(Nc2ncc3c(n2)-c2ccc(Cl)cc2C(c2c(F)cccc2OC)=NC3)ccc1C(=O)O [alisertib]
# Procedure, shortened: as §1
# [5] = compound: COc1cc2nc(-c3cc(F)ccc3O)nc(N[C@@H]3CNC[C@H]3C(C)(C)O)c2cc1OC
# Procedure, shortened: as §1
# gefitinib = compound: COc1cc2ncnc(Nc3ccc(F)c(Cl)c3)c2cc1OCCCN1CCOCC1 [gefitinib]
# Procedure, shortened: as §1
# [6] = compound: COc1cccc2cc(-c3nc([C@H]4CC[C@H](C(=O)O)CC4)n4ncnc(N)c34)[nH]c12
# Procedure, shortened: as §1
# lapatinib = compound: CS(=O)(=O)CCNCc1ccc(-c2ccc3ncnc(Nc4ccc(OCc5cccc(F)c5)c(Cl)c4)c3c2)o1 [lapatinib]
# Procedure, shortened: as §1
# pictilisib = compound: CS(=O)(=O)N1CCN(Cc2cc3nc(-c4cccc5[nH]ncc45)nc(N4CCOCC4)c3s2)CC1 [pictilisib]
# Procedure, shortened: as §1
# Chain of UniProt Q14978 (Q14978 whole entry, looked up): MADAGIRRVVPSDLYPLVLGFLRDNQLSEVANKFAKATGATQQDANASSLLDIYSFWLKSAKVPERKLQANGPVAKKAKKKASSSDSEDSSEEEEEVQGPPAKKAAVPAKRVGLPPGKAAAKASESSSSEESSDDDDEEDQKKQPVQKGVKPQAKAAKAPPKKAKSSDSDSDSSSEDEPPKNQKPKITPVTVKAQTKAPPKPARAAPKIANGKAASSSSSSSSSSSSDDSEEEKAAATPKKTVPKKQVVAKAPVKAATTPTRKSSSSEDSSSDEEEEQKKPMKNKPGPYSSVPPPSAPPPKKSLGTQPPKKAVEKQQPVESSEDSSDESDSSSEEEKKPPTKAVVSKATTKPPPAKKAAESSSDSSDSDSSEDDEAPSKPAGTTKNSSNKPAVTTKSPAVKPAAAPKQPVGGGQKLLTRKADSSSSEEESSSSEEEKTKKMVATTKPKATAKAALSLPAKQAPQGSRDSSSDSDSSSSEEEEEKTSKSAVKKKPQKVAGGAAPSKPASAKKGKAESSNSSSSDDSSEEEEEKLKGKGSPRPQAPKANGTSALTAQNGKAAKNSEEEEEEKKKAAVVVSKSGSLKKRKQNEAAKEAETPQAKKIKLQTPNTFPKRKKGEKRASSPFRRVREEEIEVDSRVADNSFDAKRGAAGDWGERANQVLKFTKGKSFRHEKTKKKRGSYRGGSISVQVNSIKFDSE
# Chain of UniProt Q9BV86 (Q9BV86 whole entry, looked up): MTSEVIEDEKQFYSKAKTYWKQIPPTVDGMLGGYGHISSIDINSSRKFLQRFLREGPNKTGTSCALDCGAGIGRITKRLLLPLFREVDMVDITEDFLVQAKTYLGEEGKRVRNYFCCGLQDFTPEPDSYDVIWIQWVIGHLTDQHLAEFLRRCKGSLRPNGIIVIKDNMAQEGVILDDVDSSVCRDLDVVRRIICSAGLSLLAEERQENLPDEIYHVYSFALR
# Chain of UniProt Q9NR45 (Q9NR45 whole entry, looked up): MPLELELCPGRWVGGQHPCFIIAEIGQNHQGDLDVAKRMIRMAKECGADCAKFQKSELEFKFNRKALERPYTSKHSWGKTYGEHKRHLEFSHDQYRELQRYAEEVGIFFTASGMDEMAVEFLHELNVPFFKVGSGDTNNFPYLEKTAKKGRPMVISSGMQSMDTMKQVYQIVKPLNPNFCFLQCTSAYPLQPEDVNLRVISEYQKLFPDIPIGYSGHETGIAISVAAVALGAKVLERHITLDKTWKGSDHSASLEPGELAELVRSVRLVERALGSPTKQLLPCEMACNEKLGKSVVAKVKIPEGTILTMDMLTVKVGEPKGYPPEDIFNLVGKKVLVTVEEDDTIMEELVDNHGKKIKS
# Chain of UniProt Q01804 (Q01804 whole entry, looked up): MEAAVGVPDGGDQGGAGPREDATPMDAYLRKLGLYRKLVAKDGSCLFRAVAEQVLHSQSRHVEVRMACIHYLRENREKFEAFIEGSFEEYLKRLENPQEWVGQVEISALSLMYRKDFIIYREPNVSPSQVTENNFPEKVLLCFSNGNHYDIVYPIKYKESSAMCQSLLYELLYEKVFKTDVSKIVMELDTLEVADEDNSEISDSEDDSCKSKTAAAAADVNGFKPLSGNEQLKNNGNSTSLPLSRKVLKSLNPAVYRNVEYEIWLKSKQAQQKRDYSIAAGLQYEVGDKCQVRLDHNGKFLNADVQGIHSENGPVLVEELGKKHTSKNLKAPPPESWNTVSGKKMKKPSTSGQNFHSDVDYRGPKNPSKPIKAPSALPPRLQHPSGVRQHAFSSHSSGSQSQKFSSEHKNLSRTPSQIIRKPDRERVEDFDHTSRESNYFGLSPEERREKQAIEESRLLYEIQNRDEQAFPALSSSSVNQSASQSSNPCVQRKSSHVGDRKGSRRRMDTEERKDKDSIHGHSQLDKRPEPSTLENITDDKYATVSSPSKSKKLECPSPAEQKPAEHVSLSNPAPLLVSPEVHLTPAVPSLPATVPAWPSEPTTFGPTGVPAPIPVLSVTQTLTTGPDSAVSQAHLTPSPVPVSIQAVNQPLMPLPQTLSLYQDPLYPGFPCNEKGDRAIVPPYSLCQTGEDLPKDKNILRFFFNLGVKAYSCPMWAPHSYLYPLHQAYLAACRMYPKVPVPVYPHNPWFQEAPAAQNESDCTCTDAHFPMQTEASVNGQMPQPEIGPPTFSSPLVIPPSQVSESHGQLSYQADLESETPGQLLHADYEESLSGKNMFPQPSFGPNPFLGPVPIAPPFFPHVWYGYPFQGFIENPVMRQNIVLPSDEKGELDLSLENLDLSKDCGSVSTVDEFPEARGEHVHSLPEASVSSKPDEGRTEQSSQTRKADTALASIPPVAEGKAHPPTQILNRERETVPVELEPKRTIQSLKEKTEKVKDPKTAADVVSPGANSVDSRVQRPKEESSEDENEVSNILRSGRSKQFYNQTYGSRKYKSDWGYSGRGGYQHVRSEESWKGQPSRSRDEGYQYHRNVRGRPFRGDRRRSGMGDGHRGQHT
# Chain of UniProt Q15003 (Q15003 whole entry, looked up): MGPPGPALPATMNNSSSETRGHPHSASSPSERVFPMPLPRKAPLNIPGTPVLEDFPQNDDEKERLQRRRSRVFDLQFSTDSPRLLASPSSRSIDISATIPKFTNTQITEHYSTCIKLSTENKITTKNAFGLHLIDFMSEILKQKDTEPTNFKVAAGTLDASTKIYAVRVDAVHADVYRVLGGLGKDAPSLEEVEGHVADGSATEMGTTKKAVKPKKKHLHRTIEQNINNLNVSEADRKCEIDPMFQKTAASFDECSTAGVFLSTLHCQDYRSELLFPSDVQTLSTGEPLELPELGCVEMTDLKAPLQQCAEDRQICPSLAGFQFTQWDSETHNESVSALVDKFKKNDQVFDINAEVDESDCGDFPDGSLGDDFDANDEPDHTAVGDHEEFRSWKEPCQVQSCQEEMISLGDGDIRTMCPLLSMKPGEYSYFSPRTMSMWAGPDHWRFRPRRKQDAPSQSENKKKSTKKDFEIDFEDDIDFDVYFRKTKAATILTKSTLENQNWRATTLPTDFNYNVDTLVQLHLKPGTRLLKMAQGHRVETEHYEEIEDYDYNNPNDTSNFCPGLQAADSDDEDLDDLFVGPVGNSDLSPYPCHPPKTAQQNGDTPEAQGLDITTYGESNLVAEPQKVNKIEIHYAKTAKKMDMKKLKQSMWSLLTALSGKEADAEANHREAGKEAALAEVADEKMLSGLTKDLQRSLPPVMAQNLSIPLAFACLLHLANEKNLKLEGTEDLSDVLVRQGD
# Chain of UniProt P56556 (P56556 whole entry, looked up): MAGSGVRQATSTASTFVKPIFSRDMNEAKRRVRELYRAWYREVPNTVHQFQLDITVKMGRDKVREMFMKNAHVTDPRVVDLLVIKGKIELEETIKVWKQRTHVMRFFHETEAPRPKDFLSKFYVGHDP
# Chain of UniProt O43847 (O43847 whole entry, looked up): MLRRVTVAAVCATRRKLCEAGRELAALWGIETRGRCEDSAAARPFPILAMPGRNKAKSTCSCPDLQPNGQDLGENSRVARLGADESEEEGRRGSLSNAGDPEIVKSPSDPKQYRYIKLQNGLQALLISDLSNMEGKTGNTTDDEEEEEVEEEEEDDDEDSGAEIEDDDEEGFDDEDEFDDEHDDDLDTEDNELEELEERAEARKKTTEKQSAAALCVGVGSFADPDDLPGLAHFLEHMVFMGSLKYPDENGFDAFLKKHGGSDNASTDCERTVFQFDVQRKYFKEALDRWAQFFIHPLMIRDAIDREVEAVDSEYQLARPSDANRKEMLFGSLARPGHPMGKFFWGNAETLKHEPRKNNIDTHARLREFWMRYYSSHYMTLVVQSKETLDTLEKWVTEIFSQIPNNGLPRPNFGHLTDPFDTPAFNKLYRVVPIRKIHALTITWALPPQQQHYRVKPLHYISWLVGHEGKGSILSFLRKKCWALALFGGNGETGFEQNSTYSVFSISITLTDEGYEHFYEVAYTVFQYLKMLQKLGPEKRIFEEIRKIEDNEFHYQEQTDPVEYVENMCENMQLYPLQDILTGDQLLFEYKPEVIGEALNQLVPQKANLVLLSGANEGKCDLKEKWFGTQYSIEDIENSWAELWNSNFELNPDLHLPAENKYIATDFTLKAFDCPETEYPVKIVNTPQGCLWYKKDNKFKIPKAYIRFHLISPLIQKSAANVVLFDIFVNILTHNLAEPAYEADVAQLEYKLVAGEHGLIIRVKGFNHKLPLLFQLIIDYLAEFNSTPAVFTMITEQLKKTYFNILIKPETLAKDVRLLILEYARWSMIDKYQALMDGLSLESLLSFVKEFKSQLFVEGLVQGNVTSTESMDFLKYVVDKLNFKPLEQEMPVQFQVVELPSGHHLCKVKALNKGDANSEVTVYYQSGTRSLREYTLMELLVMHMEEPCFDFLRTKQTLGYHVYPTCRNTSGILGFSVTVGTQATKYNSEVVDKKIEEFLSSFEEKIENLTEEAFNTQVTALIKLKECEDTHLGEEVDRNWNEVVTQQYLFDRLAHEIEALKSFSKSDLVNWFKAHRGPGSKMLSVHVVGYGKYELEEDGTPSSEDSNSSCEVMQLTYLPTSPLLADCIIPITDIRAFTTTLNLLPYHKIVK
# Chain of UniProt O43913 (O43913 whole entry, looked up): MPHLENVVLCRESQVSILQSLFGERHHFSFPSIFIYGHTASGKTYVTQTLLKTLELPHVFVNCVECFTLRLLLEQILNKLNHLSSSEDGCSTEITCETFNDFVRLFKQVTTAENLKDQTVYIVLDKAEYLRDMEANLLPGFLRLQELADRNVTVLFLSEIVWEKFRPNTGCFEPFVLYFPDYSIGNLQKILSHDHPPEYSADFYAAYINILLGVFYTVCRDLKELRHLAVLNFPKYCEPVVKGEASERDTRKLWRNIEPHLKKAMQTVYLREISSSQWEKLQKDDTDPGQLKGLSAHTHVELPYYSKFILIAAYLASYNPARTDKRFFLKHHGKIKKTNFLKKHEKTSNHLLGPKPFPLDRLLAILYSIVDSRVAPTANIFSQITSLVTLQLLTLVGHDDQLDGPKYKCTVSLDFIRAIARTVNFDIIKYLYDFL
# Chain of UniProt Q9UI09 (Q9UI09 whole entry, looked up): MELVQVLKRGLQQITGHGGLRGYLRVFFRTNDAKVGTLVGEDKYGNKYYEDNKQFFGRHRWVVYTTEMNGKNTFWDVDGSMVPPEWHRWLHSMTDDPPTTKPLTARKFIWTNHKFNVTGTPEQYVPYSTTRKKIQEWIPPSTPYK
Target,log2 fold change (saracatinib),log2 fold change (sotrastaurin),log2 fold change (alvocidib),log2 fold change (Tubastatin A),log2 fold change [1],log2 fold change (defactinib),log2 fold change (rucaparib),log2 fold change [2],log2 fold change (encorafenib),log2 fold change [3],log2 fold change [4],log2 fold change (filanesib),log2 fold change (zotarolimus),log2 fold change (idasanutlin),log2 fold change (alisertib),log2 fold change [5],log2 fold change (gefitinib),log2 fold change [6],log2 fold change (lapatinib),log2 fold change (pictilisib)
NRDC isoform 2 (UniProt O43847),-0.024,-0.028,-0.078,-0.009,-0.033,-0.077,0.092,0.01,0.024,-0.076,0,-0.038,0.005,-0.026,0.013,0.076,-0.022,-0.001,-0.019,-0.029
MSH2 (UniProt P43246),-0.006,-0.072,-0.111,0.041,0.065,-0.153,-0.06,0.031,0.062,-0.037,0.072,0,0.057,-0.019,-0.018,0.024,0.007,-0.026,-0.021,0.144
ORC5 (UniProt O43913),-0.081,0.149,-0.195,0.093,-0.097,-0.182,0.094,-0.009,0.033,-0.05,0.016,0.104,0.028,-0.013,0.125,0.07,0.088,0.018,0.062,0.012
NANS (UniProt Q9NR45),0.022,-0.058,-0.091,-0.026,0.034,-0.033,-0.084,0.051,0.004,-0.015,-0.11,-0.115,0.017,-0.045,-0.008,-0.017,-0.057,-0.017,-0.005,-0.018
PACS1 (UniProt Q6VY07),-0.018,-0.043,0.002,0.038,-0.076,-0.045,0.022,0.037,-0.01,-0.018,0.105,0.047,0.008,-0.005,0.006,0.054,0.043,0.002,0.013,0.021
NOLC1 isoform 2 (UniProt Q14978),-0.007,-0.036,-0.206,0.153,-0.122,-0.346 (active),-0.025,-0.089,-0.007,0,0.016,0.21,0.015,0.199,-0.112,-0.093,0.041,0.104,0.052,0.056
NDUFA12 (UniProt Q9UI09),0.029,-0.017,-0.094,0,-0.027,-0.037,-0.061,0.031,0.05,-0.018,-0.011,-0.071,0.002,-0.213,0.019,-0.167,-0.086,0.056,-0.04,0.023
NELFB isoform 2 (UniProt Q8WX92),-0.016,-0.065,-0.199,0.04,-0.026,-0.199,-0.034,-0.005,0.079,-0.057,0.01,0.046,0.019,-0.026,-0.007,0.085,-0.006,-0.02,-0.029,0.141
MRPL46 (UniProt Q9H2W6),-0.071,-0.073,0.016,0.037,0.29 (active),0.043,0.058,0.115,0.045,-0.026,-0.019,0.068,0.1,-0.012,-0.063,-0.088,0.005,-0.029,0.082,0.011
NFYC (UniProt Q13952),0.011,0.012,0.054,-0.021,-0.022,-0.022,-0.041,-0.019,0.005,0.005,-0.026,-0.023,0.004,-0.065,-0.036,0.017,-0.018,0.127,0.033,0.092
NDUFA6 (UniProt P56556),-0.037,0.003,-0.122,0.021,-0.039,-0.068,0.006,0.044,0.034,-0.039,0.097,-0.035,0.05,-0.383 (active),0.044,0.048,-0.004,0.068,0.097,0.087
NTMT1 (UniProt Q9BV86),-0.048,0.055,-0.104,-0.071,-0.032,-0.081,0.169,0.184,0.06,-0.157,-0.455 (active),-0.055,0.091,-0.121,-0.043,0.085,0.062,-0.027,-0.001,0.092
OTUD4 (UniProt Q01804),-0.031,-0.017,0.036,-0.018,-0.014,0.054,0.136,0.019,0.036,0.001,-0.122,0.182,0.022,0.063,-0.106,-0.062,0.039,0.013,0.095,-0.025
MUL1 (UniProt Q969V5),0.054,0.079,-0.013,0.047,0.056,0.059,0.072,-0.018,-0.074,0.079,-0.044,0.042,-0.064,-0.052,0.069,-0.05,0.017,-0.08,0.006,0.006
NCAPH (UniProt Q15003),0.001,-0.15,-0.016,0.04,0.024,-0.119,0.074,0.009,0.057,-0.039,-0.03,0.018,0.024,-0.046,0.016,0.092,0,-0.065,-0.021,0.062
NCL (UniProt P19338),-0.111,0.013,0.277,0.148,-0.001,0.354,0.387,0.137,0.257,-0.01,-0.091,0.454,0.026,0.274,-0.16,-0.099,-0.022,-0.217,0.159,-0.085
